The text below walks through data of PubChem BioAssay (EPA / NIEHS).

Values joined by “and” are separate entries in the source; they are usually repeats but may differ in a detail not shown here. Identical values can stand only once. Inconclusive results are not listed. A structure can be active in one record and inactive in another. Active and inactive are the calls of the source. The calls were made as follows, unless noted: active = hit-call score of the fitted dose curve at least 0.9, where 1 is the maximum; inconclusive = response in the unintended direction; inactive = score below 0.9.

Assay [1] in a line: CPHEA_Stoker_NIS_Cytotoxicity: Cytotoxicity Assessment for CPHEA's Radioactive Iodide Uptake (RAIU) Assay for Sodium/Iodide Symporter (NIS) Inhibition, Stoker and Laws Labs (AID 2283897).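 As to AC50: active means loss of ATP signal versus DMSO meaning cytotoxicity.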 In outline:
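hNIS-HEK293T-EPA human kidney cells were exposed for 2 hours at room temperature to test chemicals (0.001–100uM, 0.5% final DMSO) in HEPES-buffered HBSS, pH 7.4. Viability was read as ATP content by luciferase bioluminescence, loss of signal versus DMSO.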

For assay [2], the target named is frog Thyroid hormone Receptor alpha (TRa), thra-a (gene 397942) (UniProt P15204). In words: ATG_frTRa_XSP2: Attagene TRANS-FACTORIAL Multi-Species (XSP2) HepG2 Assay for frog Thyroid hormone Receptor alpha (TRa) (AID 2283839).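 As to AC50: AC50 reflects induction of frog TRa-driven reporter mRNA above DMSO baseline.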 An outline of the steps:
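Reporter transcripts were measured by RT-PCR with capillary electrophoresis after 24 h dosing of HepG2 carrying transiently transfected multi-reporter units, including a chimeric frog TRa-GAL4 construct. Activity was taken as increase over DMSO vehicle.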

Assay [3] addresses human Thyroid hormone Receptor alpha (TRa), THRA (gene 7067) (UniProt P10827). In words: ATG_hTRa_XSP2: Attagene TRANS-FACTORIAL Multi-Species (XSP2) HepG2 Assay for human Thyroid hormone Receptor alpha (TRa) (AID 2283838). In outline:
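HepG2 cells transiently transfected with multiplexed GAL4-UAS reporter units and exogenous NR-GAL4 chimeras; 24 h chemical exposure with 3 nM 6-alpha-fluorotestosterone and 1.5 nM norgestrel present. Reporter mRNA measured by RT-PCR, FAM labelling, HpaI digestion, capillary electrophoresis; gain-of-signal versus DMSO.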

For assay [4], the target named is human Thyroid hormone Receptor beta (TRb), THRB (gene 7068) (UniProt P10828). In words: ATG_hTRb_XSP2: Attagene TRANS-FACTORIAL Multi-Species (XSP2) HepG2 Assay for human Thyroid hormone Receptor beta (TRb) (AID 2283840).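 Also: actives raise reporter mRNA so potency reflects agonist-like gain of signal.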 In outline: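 Activity of exogenous human TRb–Gal4 fusion measured by reporter mRNA from RT-PCR and capillary electrophoresis, 24 h after dosing transfected HepG2. 6-alpha-fluorotestosterone (3 nM) and norgestrel (1.5 nM) present. Gain-of-signal fit relative to DMSO.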

Assay [5] can be described thus: CEETOX_H295R_11DCORT_noMTC: CeeTox H295R High-throughput Steroidogenesis Assay for 11-Deoxycortisol (11DCORT), maximum tolerated concentration (MTC) filtered results only (AID 2283911; active = hit-call score of the fitted dose curve at least 0.9, where 1 is the maximum; inactive = score below 0.9). The settings on record: actives raise or lower the signal. In outline:
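Values carry no filtering for maximum tolerated concentration: medium from forskolin-primed (10 uM, 48 h) H295R cells after 48 h chemical exposure (0.1% DMSO) was MTBE-extracted, and 11-deoxycortisol quantified by reverse-phase HPLC-MS/MS. Fitting was bidirectional against DMSO.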

Assay [6] in a line: CEETOX_H295R_OHPREG_noMTC: CeeTox H295R High-throughput Steroidogenesis Assay for OH-Pregnenolone (OHPREG), maximum tolerated concentration (MTC) filtered results only (AID 2283912; active = hit-call score of the fitted dose curve at least 0.9, where 1 is the maximum; inactive = score below 0.9). The settings on record: actives raise or lower the signal. In outline:
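Steroidogenesis in H295R cells (OECD 456, modified): after 48 h forskolin priming and 48 h chemical treatment, secreted 17alpha-hydroxypregnenolone is measured by HPLC-MS/MS. Activity is fitted in both directions against DMSO; concentrations are not filtered by MTT-based MTC.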

A short description of assay [7]: CEETOX_H295R_OHPROG_noMTC: CeeTox H295R High-throughput Steroidogenesis Assay for OH-Progesterone (OHPROG), maximum tolerated concentration (MTC) filtered results only (AID 2283914; active = hit-call score of the fitted dose curve at least 0.9, where 1 is the maximum; inactive = score below 0.9). The settings on record: actives raise or lower the signal. In outline: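 Forskolin 10 uM, 48 h prestim → test cmpd in DMSO (0.1% final), 48 h → medium MTBE extraction → LC-MS/MS quant of 17alpha-OH-progesterone. Bidirectional fit vs DMSO; no MTT-based MTC filtering.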

The nature of assay [8]: CEETOX_H295R_CORTISOL_noMTC: CeeTox H295R High-throughput Steroidogenesis Assay for Cortisol, maximum tolerated concentration (MTC) filtered results only (AID 2283916; active = hit-call score of the fitted dose curve at least 0.9, where 1 is the maximum; inactive = score below 0.9). The settings on record: actives raise or lower the signal. An outline of the steps:
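Cortisol secretion measured by LC-MS/MS after 48 h chemical treatment (final 0.1% DMSO) of forskolin-primed (10 uM, 48 h) H295R cells; gain or loss fitted relative to DMSO, without maximum-tolerated-concentration filtering.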

Assay [9] is described as follows: CEETOX_H295R_CORTIC_noMTC: CeeTox H295R High-throughput Steroidogenesis Assay for Corticosterone (CORTIC), maximum tolerated concentration (MTC) filtered results only (AID 2283917; active = hit-call score of the fitted dose curve at least 0.9, where 1 is the maximum; inactive = score below 0.9). The settings on record: actives raise or lower the signal. In outline: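 Following OECD 456 with minor changes, H295R cultures received 10 uM forskolin for 48 h, then test chemical at 0.1% DMSO for 48 h. Media steroids were extracted and measured by LC-MS/MS.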

A short description of assay [10]: CEETOX_H295R_DOC_noMTC: CeeTox H295R High-throughput Steroidogenesis Assay for DOC, maximum tolerated concentration (MTC) filtered results only (AID 2283918; active = hit-call score of the fitted dose curve at least 0.9, where 1 is the maximum; inactive = score below 0.9). The settings on record: actives raise or lower the signal. An outline of the steps:
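11-Deoxycorticosterone secreted by human adrenal H295R cells quantified by HPLC-MS/MS after 48 h chemical exposure (0.1% DMSO), following 48 h 10 uM forskolin prestimulation. Concentrations not filtered by MTT-derived MTC; bidirectional fitting.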

Assay [11] can be described thus: CEETOX_H295R_ESTRADIOL_noMTC: CeeTox H295R High-throughput Steroidogenesis Assay for Estradiol, maximum tolerated concentration (MTC) filtered results only (AID 2283919; active = hit-call score of the fitted dose curve at least 0.9, where 1 is the maximum; inactive = score below 0.9). The settings on record: actives raise or lower the signal. In outline: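 H295R human adrenal cells pre-stimulated 48 h with 10 uM forskolin, then exposed 48 h to chemical (0.1% DMSO final). Estradiol in medium measured by HPLC-MS/MS after MTBE extraction and dansyl derivatization; bidirectional fit versus DMSO, concentrations not MTT-filtered.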

The nature of assay [12]: CEETOX_H295R_PROG_noMTC: CeeTox H295R High-throughput Steroidogenesis Assay for Progesterone (PROG), maximum tolerated concentration (MTC) filtered results only (AID 2283920; active = hit-call score of the fitted dose curve at least 0.9, where 1 is the maximum; inactive = score below 0.9). The settings on record: actives raise or lower the signal. An outline of the steps: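 H295R cells; forskolin 10 uM x 48 h prestim; test cpd 48 h, 0.1% DMSO final; media progesterone via LC-MS/MS; bidirectional fit vs DMSO; no MTT-based MTC filter applied.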

Assay [13] in a line: CEETOX_H295R_ESTRONE_noMTC: CeeTox H295R High-throughput Steroidogenesis Assay for Estrone, maximum tolerated concentration (MTC) filtered results only (AID 2283921; active = hit-call score of the fitted dose curve at least 0.9, where 1 is the maximum; inactive = score below 0.9). The settings on record: actives raise or lower the signal. In outline:
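H295R cells prestimulated 48 h with 10 uM forskolin, then exposed 48 h to chemical in 0.1% DMSO; medium estrone measured by HPLC-MS/MS after MTBE extraction and dansyl derivatization, fitted bidirectionally versus DMSO without MTT-based MTC filtering.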

Assay [14] has as its target PGR (gene 5241) (UniProt P06401). In words: TOX21_PR_BLA_Followup_Antagonist_ratio: Tox21 HEK293 Progesterone Receptor (PR) Antagonism Beta-lactamase Follow-Up Assay, Ratio (AID 2283934). An outline of the steps:
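PR-UAS-bla HEK293T cells in medium with 2% charcoal-stripped FBS were treated with compounds plus 1 nM (final) promegestone (R5020) for 16 hr at 37C. LiveBLAzer B/G FRET substrate was then added for 2 h at room temperature; signal is cleaved/uncleaved substrate ratio versus DMSO.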

The nature of assay [15]: TOX21_PR_BLA_Followup_Agonist_viability: Viability Assessment in the Tox21 HEK293 Progesterone Receptor (PR) Agonism Beta-lactamase Follow-Up Assay (AID 2283935).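 Also: signal loss means lower viability so actives are cytotoxic.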 An outline of the steps: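 PR-UAS-bla HEK293T cells in 2% charcoal-stripped FBS medium, compound added after 6 hr plating, 16 hr at 37C/5% CO2. After bla FRET read, CellTiter-Glo added; luminescence read after 30 min at room temperature; signal loss marks cytotoxicity.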

The nature of assay [16]: TOX21_PR_BLA_Followup_Antagonist_viability: Viability Assessment in the Tox21 HEK293 Progesterone Receptor (PR) Antagonism Beta-lactamase Follow-Up Assay (AID 2283936).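 Also: hits lower the luminescence signal meaning cytotoxicity.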 In outline: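 PR-UAS-bla HEK293T cells (3,000/well, 2% charcoal-stripped FBS) given compound plus R5020 agonist, 16 h at 37C. CellTiter-Glo added after bla read, 30 min at room temperature; luminescence loss indicates cytotoxicity.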

Assay [17] in a line: TOX21_PR_LUC_Followup_Antagonist_viability: Viability Assessment in the Tox21 HEK293 Progesterone Receptor (PR) Antagonism Luciferase Follow-Up Assay (AID 2283940). An outline of the steps:
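HEK293-PR-A-luc cells, precultured 5 days in assay medium with 10% charcoal-stripped FBS, were seeded at 3,000 cells/well, treated with compounds in DMSO for 16 h at 37C, and viability was read as cellular ATP by CellTiter-Glo luminescence.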

Assay [18] concerns the target PGR (gene 5241) (UniProt P06401). In words: TOX21_PR_LUC_Followup_Antagonist: Tox21 HEK293 Progesterone Receptor (PR) Antagonism Luciferase Follow-Up Assay (AID 2283938).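 Also: curve fitted upward as signal gain over DMSO baseline despite antagonist label.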 In outline: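 Luminescence from ONE-Glo was measured 30 min after reagent addition, following 16 h exposure of HEK293-PR-A-luc cells (3,000/well, plated 5 h earlier) to DMSO-dissolved compounds at 37C; DMSO served as baseline.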

Sequence of human Thyroid hormone Receptor alpha (TRa), THRA (gene 7067) (P10827 whole entry, looked up, the tested form may be a part): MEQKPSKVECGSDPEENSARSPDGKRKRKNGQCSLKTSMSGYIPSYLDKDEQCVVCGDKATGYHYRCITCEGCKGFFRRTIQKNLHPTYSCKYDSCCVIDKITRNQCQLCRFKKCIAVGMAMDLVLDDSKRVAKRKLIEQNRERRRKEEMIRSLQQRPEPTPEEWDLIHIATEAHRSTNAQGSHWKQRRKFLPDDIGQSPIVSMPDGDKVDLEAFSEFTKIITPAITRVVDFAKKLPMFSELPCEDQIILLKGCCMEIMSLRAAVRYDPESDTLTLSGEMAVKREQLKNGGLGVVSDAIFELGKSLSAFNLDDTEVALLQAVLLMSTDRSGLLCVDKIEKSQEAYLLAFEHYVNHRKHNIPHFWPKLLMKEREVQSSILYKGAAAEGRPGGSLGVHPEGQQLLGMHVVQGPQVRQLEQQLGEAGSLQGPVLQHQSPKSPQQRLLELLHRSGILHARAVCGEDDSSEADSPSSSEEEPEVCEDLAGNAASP
Sequence of PGR (gene 5241) (P06401 whole entry, looked up): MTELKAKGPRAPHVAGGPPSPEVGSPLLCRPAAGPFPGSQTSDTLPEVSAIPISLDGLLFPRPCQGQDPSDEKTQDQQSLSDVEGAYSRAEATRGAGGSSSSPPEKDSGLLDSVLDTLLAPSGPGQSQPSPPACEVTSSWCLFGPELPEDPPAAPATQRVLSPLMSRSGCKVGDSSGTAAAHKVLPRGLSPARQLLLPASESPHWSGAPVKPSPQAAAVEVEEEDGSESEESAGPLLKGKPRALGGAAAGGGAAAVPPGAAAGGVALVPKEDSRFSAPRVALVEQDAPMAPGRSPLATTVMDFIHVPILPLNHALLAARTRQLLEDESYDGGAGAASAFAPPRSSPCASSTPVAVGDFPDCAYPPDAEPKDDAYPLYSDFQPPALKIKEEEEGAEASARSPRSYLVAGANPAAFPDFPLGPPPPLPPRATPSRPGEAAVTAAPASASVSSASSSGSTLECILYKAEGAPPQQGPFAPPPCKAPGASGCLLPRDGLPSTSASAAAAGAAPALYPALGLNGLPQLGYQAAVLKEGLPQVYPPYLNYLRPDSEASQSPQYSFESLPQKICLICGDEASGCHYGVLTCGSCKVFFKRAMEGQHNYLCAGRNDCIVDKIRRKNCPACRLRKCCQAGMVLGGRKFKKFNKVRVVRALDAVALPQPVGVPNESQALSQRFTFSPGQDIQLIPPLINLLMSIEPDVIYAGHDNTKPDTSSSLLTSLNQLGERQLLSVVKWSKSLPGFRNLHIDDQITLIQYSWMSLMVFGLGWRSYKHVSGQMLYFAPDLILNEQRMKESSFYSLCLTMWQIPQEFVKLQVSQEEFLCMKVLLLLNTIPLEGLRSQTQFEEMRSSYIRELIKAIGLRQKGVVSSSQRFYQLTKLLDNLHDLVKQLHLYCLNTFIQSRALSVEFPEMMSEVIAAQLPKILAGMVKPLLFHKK
Sequence of human Thyroid hormone Receptor beta (TRb), THRB (gene 7068) (P10828 whole entry, looked up, the tested form may be a part): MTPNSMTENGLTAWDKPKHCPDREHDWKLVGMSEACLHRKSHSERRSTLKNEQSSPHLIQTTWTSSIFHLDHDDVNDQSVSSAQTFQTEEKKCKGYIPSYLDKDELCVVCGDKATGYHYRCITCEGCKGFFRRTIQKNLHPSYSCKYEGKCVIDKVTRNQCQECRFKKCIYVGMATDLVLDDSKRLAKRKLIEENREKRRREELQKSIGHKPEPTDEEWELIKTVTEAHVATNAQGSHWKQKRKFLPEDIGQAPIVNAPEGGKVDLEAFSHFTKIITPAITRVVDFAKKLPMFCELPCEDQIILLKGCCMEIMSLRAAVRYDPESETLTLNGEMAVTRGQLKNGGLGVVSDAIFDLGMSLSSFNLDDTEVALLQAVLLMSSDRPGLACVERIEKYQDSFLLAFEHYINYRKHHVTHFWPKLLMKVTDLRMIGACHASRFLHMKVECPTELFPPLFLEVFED
Sequence of frog Thyroid hormone Receptor alpha (TRa), thra-a (gene 397942) (P15204 whole entry, looked up, the tested form may be a part): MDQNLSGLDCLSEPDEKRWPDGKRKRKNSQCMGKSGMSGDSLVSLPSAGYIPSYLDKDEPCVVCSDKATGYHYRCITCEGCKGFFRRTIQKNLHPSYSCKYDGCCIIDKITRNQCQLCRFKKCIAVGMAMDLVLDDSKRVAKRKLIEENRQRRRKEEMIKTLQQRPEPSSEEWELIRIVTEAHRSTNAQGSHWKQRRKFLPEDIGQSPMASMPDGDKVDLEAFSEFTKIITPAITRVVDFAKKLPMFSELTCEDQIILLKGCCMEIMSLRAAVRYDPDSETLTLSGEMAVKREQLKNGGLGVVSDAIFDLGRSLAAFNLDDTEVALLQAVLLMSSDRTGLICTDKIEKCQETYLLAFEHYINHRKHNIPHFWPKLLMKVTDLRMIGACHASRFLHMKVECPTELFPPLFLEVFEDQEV

On to `CCON=C(CC)C1=C(O)CC(c2c(C)cc(C)cc2C)CC1=O` (stereo not drawn), for which the result in [1] was inactive.

Broadly, the AC50 is the concentration giving half of the maximal activity seen. For `CC(C)(C)c1ccc(CSc2cnn(C(C)(C)C)c(=O)c2Cl)cc1`, in assay [2], the AC50 is 0.0151 µM (active). The outcome in [1] was inactive.

Regarding `C=CCC1=C(C)C(OC(=O)C2C(C=C(C)C)C2(C)C)CC1=O` (stereo not drawn), in assay [1], the AC50 was 1.04 µM (active) and 50 µM (active); the result was inactive.

In the case of `CC1COC(Cn2cncn2)(c2ccc(Oc3ccc(Cl)cc3)cc2Cl)O1` (stereo not drawn), the AC50 in assay [1] is 29 µM (active).

Regarding `CCOC(=O)CC(SP(=S)(OC)OC)C(=O)OCC` (stereo not drawn), in [1], the outcome was inactive.

As for `CN(C)C(=S)SSC(=S)N(C)C`, the outcome in assay [1] was inactive.

Regarding `Fc1ccc(Oc2ccnc3cc(Cl)cc(Cl)c23)cc1`, the outcome in assay [1] was inactive.

Turning to `CCCCNC(=O)OCC#CI`, the molecule was classed as inactive in assay [3] and in [1]. Further, the AC50 in [2] is 100 µM (active).

Consider `C#CCOS(=O)OC1CCCCC1Oc1ccc(C(C)(C)C)cc1` (stereo not drawn), for which the call in assay [2], in assay [4] and in assay [1] was inactive.

As for `Cc1c(F)c(F)c(COC(=O)C2C(/C=C(\Cl)C(F)(F)F)C2(C)C)c(F)c1F` (stereo not drawn), in [1], the outcome was inactive.

Take `COC(=O)c1ccccc1C(=O)OC`: the molecule was classed as inactive in assay [5], in assay [6], in [7], in assay [8], in [9] and in assay [10]. The outcome in [11], in assay [12] and in assay [13] was inactive.

`CON(C)C(=O)Nc1ccc(Cl)c(Cl)c1`: the molecule was classed as inactive in assay [3], in assay [2], in assay [4], in assay [1], in assay [14] and in assay [15]. Further, the molecule was called inactive in [16] and in assay [17].

As for `CCCN(CCC)c1c([N+](=O)[O-])cc(S(N)(=O)=O)cc1[N+](=O)[O-]`, the outcome in [4] and in assay [1] was inactive.

Turning to `CCOP(=S)(OCC)SCn1c(=O)oc2cc(Cl)ccc21`, the molecule was called inactive in assay [3], in assay [2], in assay [4], in assay [1], in assay [15] and in assay [16]. Besides, the result in assay [17] was inactive. For the same molecule, the AC50 in assay [14] was 24.9 µM (active); in assay [18], 32.8 µM (active).

Take `COc1nc(NC(C)C)nc(NC(C)C)n1`: in assay [1], the result was inactive.

In the case of `C=CCC1=C(C)[C@@H](OC(=O)[C@@H]2[C@@H](C=C(C)C)C2(C)C)CC1=O`, the outcome in assay [1] was inactive.

For `CO/C=C(/C(=O)OC)c1ccccc1Oc1cc(Oc2ccccc2C#N)ncn1`, in [4], the molecule was classed as inactive.

As to `OC(c1ccc(Cl)cc1)(c1cncnc1)c1ccccc1Cl` (stereo not drawn), in assay [1], the result was inactive. Moreover, the AC50 was 36.7 µM (active) in assay [5]; 1.29 µM (active) in assay [6]; 31.1 µM (active) in [7]; 2.57 µM (active) in assay [8]; 0.203 µM (active) in [9]; 11.4 µM (active) in assay [10]. Moreover, the AC50 in [11] is 9.94 µM (active); in assay [12], 2.67 µM (active); in assay [13], 13.9 µM (active).

`Oc1ccccc1-c1ccccc1`: in [1], the result was inactive.

As to `CS/C(C)=N/OC(=O)N(C)SN(C)C(=O)O/N=C(\C)SC`, the outcome in assay [1] was inactive.

For `COC(=O)N(OC)c1ccccc1COc1ccn(-c2ccc(Cl)cc2)n1`, the AC50 is 2.63 µM (active) in [3], 7.24 µM (active) in assay [14] and 13.6 µM (active) in assay [18]. In addition, the molecule was called inactive in [2], in [4], in assay [1], in [15], in assay [16] and in assay [17].
